Experiment [1] relates to Renilla luciferase (RLuc). The experiment is described as follows: residual bioluminescent signal relative to negative (DMSO) control; higher = less interference (more residual luciferase signal). The method in brief: (§1)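 Residual signal is the luminescence of a single well given as a percentage of the averaged vehicle-only wells from the same plate. To obtain it, purified firefly, NanoLuc or Renilla luciferase was pre-incubated for 10 min at room temperature with metal salts dissolved in water, at 0.01, 1 and 5 mM final, in screening or HEPES buffer. Luminescence was recorded 10 min after substrate addition.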

For experiment [2], the system named is NanoLuc luciferase (NLuc). Described as above. Put shortly:
as §1

Setting [3] is: metal salt concentration 0.01 mM, HEPES conditions (100 mM HEPES, 0.05% BSA, 0.3 M sodium ascorbate, pH 7.5).
Where [4] appears, read: metal salt concentration 0.01 mM, screening conditions (50 mM Tris-HCl, […] KH2PO4, […] NaCl, 0.25 mM EDTA, 0.1% BSA, 0.3 M sodium ascorbate, pH 7.4).
[5] abbreviates: metal salt concentration 1 mM, HEPES conditions (100 mM HEPES, 0.05% BSA, 0.3 M sodium ascorbate, pH 7.5).
Setting [6] is: metal salt concentration 1 mM, screening conditions (50 mM Tris-HCl, […] KH2PO4, […] NaCl, 0.25 mM EDTA, 0.1% BSA, 0.3 M sodium ascorbate, pH 7.4).
Where [7] appears, read: metal salt concentration 5 mM, HEPES conditions (100 mM HEPES, 0.05% BSA, 0.3 M sodium ascorbate, pH 7.5).
Where [8] appears, read: metal salt concentration 5 mM, screening conditions (50 mM Tris-HCl, […] KH2PO4, […] NaCl, 0.25 mM EDTA, 0.1% BSA, 0.3 M sodium ascorbate, pH 7.4).
The mark [9] stands for this setting: metal salt concentration 0.01 mM, HEPES conditions (100 mM HEPES, 0.1% BSA, pH 7.5).
Setting [10] is: metal salt concentration 0.01 mM, screening conditions (PBS, 0.1% BSA, pH 7.4).
Where [11] appears, read: metal salt concentration 1 mM, HEPES conditions (100 mM HEPES, 0.1% BSA, pH 7.5).
The mark [12] stands for this setting: metal salt concentration 1 mM, screening conditions (PBS, 0.1% BSA, pH 7.4).
[13] abbreviates: metal salt concentration 5 mM, HEPES conditions (100 mM HEPES, 0.1% BSA, pH 7.5).
Setting [14] is: metal salt concentration 5 mM, screening conditions (PBS, 0.1% BSA, pH 7.4).

± gives the standard deviation of the averaged measurements.

Take `[Cl][Sn][Cl]` [tin(II) chloride]: the residual bioluminescent signal in experiment [1] (setting [3]) came out at 103 ± 4.7%; in experiment [1] (setting [4]) it was 96.3 ± 7.4%; in experiment [1] (setting [5]) it was 103 ± 11%; in experiment [1] (setting [6]), 95.3 ± 12%; in experiment [1] (setting [7]), 92.9 ± 2.4%; in experiment [1] (setting [8]), 11.3 ± 2.3%.

As to `O=[N+]([O-])[O-].O=[N+]([O-])[O-].[Zn+2]` [zinc nitrate], the residual bioluminescent signal in experiment [2] (setting [9]) worked out at 93.6 ± 0.95%; in experiment [2] (setting [10]) it was 93 ± 6.4%; in experiment [2] (setting [11]), 30.5 ± 4.9%; in experiment [2] (setting [12]) it was 32.8 ± 4.5%; in experiment [2] (setting [13]), 16.1 ± 1.8%; in experiment [2] (setting [14]), 9.03 ± 2.6%. Also, the residual bioluminescent signal came out at 86 ± 1.9% in experiment [1] (setting [3]); 96.8 ± 8.7% in experiment [1] (setting [4]); 11.8 ± 2.2% in experiment [1] (setting [5]); 85.7 ± 3.5% in experiment [1] (setting [6]); 1.13 ± 0.12% in experiment [1] (setting [7]); 14.9 ± 12% in experiment [1] (setting [8]).

As to `O=[N+]([O-])[O-].[Na+]` [sodium nitrate], the residual bioluminescent signal in experiment [2] (setting [9]) was determined as 89.7 ± 1.5%; in experiment [2] (setting [10]), 96.7 ± 2.3%; in experiment [2] (setting [11]) it was 91.8 ± 4.2%; in experiment [2] (setting [12]), 93.2 ± 3.3%; in experiment [2] (setting [13]) it was 102 ± 2.5%; in experiment [2] (setting [14]), 94.1 ± 2.8%. For the same compound, the residual bioluminescent signal in experiment [1] (setting [3]) came to 93.9 ± 5.2%; in experiment [1] (setting [4]), 101 ± 3.4%; in experiment [1] (setting [5]), 96.7 ± 2.8%; in experiment [1] (setting [6]) it was 97.6 ± 5.2%; in experiment [1] (setting [7]) it was 109 ± 7.3%; in experiment [1] (setting [8]), 107 ± 2.8%.

`O=[N+]([O-])[O-].O=[N+]([O-])[O-].[Cu+2]` [copper(II) nitrate]: the residual bioluminescent signal in experiment [1] (setting [3]) was found to be 99.3 ± 10%; in experiment [1] (setting [4]), 104 ± 6.5%; in experiment [1] (setting [5]) it was 0.774 ± 0.61%; in experiment [1] (setting [6]), 0.583 ± 0.34%; in experiment [1] (setting [7]), 0.774 ± 0.24%; in experiment [1] (setting [8]) it was 0.897 ± 0.62%.

Regarding `O=[N+]([O-])[O-].[Li+]` [lithium nitrate], the residual bioluminescent signal in experiment [2] (setting [9]) was 93.22 ± 0.49%; in experiment [2] (setting [10]) it was 96.7 ± 1%; in experiment [2] (setting [11]), 97 ± 3.4%; in experiment [2] (setting [12]) it was 95.4 ± 4.8%; in experiment [2] (setting [13]) it was 102 ± 3.7%; in experiment [2] (setting [14]), 97.1 ± 3.3%. For the same compound, the residual bioluminescent signal in experiment [1] (setting [3]) worked out at 88.6 ± 6.9%; in experiment [1] (setting [4]) it was 87.4 ± 5.8%; in experiment [1] (setting [5]), 94.2 ± 14%; in experiment [1] (setting [6]) it was 86.8 ± 1.4%; in experiment [1] (setting [7]), 97.7 ± 6.4%; in experiment [1] (setting [8]) it was 88.5 ± 5.5%.

On to `O=[N+]([O-])[O-].O=[N+]([O-])[O-].[Pb+2]` [lead(II) nitrate], for which the residual bioluminescent signal in experiment [1] (setting [3]) amounted to 102 ± 1.7%; in experiment [1] (setting [4]), 112 ± 8.2%; in experiment [1] (setting [5]) it was 42.9 ± 4.4%; in experiment [1] (setting [6]), 69.9 ± 14%; in experiment [1] (setting [7]), 30.2 ± 3.3%; in experiment [1] (setting [8]) it was 5.96 ± 0.97%.

On to `O=[N+]([O-])[O-].[K+]` [potassium nitrate], for which the residual bioluminescent signal came out at 110 ± 7.7% in experiment [1] (setting [3]); 101 ± 7.9% in experiment [1] (setting [4]); 104 ± 1.4% in experiment [1] (setting [5]); 108 ± 11% in experiment [1] (setting [6]); 109 ± 5.3% in experiment [1] (setting [7]); 102 ± 3.8% in experiment [1] (setting [8]).

With `O=[N+]([O-])[O-].O=[N+]([O-])[O-].[Ca+2]` [calcium nitrate], the residual bioluminescent signal in experiment [2] (setting [9]) worked out at 97.1 ± 2.3%; in experiment [2] (setting [10]), 96.46 ± 0.94%; in experiment [2] (setting [11]), 102 ± 5.5%; in experiment [2] (setting [12]) it was 97.6 ± 4.1%; in experiment [2] (setting [13]) it was 109 ± 3.1%; in experiment [2] (setting [14]), 92.6 ± 4.6%. Moreover, the residual bioluminescent signal in experiment [1] (setting [3]) came to 83 ± 5.8%; in experiment [1] (setting [4]) it was 79.9 ± 9.1%; in experiment [1] (setting [5]) it was 92.3 ± 4.3%; in experiment [1] (setting [6]) it was 86.7 ± 4.6%; in experiment [1] (setting [7]), 106 ± 6.2%; in experiment [1] (setting [8]) it was 19.5 ± 7.2%.

In the case of `O=[N+]([O-])[O-].O=[N+]([O-])[O-].O=[N+]([O-])[O-].[Ga+3]` [gallium(III) nitrate], the residual bioluminescent signal was determined as 96.1 ± 2.9% in experiment [2] (setting [9]); 99.5 ± 2.3% in experiment [2] (setting [10]); 70.9 ± 6.9% in experiment [2] (setting [11]); 83 ± 7.1% in experiment [2] (setting [12]); 8.8 ± 1.5% in experiment [2] (setting [13]); 0.649 ± 0.57% in experiment [2] (setting [14]). Further, the residual bioluminescent signal in experiment [1] (setting [3]) turned out to be 105 ± 12%; in experiment [1] (setting [4]) it was 98.9 ± 6%; in experiment [1] (setting [5]), 10.6 ± 0.8%; in experiment [1] (setting [6]), 112 ± 11%; in experiment [1] (setting [7]), 3.03 ± 1.8%; in experiment [1] (setting [8]), 1.92 ± 1.4%.

`O=[N+]([O-])[O-].O=[N+]([O-])[O-].[Ni+2]` [nickel(II) nitrate]: the residual bioluminescent signal in experiment [1] (setting [3]) is 82.5 ± 12%; in experiment [1] (setting [4]), 99.08 ± 0.95%; in experiment [1] (setting [5]), 57.9 ± 4.5%; in experiment [1] (setting [6]) it was 79.3 ± 3.2%; in experiment [1] (setting [7]) it was 22.4 ± 2.8%; in experiment [1] (setting [8]) it was 52.7 ± 11%.

`O=[N+]([O-])[O-].O=[N+]([O-])[O-].O=[N+]([O-])[O-].[Al+3]` [aluminium nitrate]: the residual bioluminescent signal was determined as 85.7 ± 7.3% in experiment [1] (setting [3]); 91.1 ± 1% in experiment [1] (setting [4]); 7.39 ± 0.84% in experiment [1] (setting [5]); 90.2 ± 1.4% in experiment [1] (setting [6]); 103 ± 2.5% in experiment [1] (setting [7]); 94.2 ± 6.2% in experiment [1] (setting [8]).

On to `O=[N+]([O-])[O-].O=[N+]([O-])[O-].[Cd+2]` [cadmium nitrate], for which the residual bioluminescent signal in experiment [1] (setting [3]) turned out to be 100 ± 15%; in experiment [1] (setting [4]), 102 ± 9.5%; in experiment [1] (setting [5]), 11.8 ± 0.97%; in experiment [1] (setting [6]), 45.6 ± 6.1%; in experiment [1] (setting [7]), 1.41 ± 0.32%; in experiment [1] (setting [8]) it was 12.2 ± 3.1%.

The record behind these values is the supplement of paper PMC11628255, “Interference of metal ions on the bioluminescent signal of firefly, Renilla, and NanoLuc luciferases in high-throughput screening assays” (Frontiers in Chemistry, 2024).
